Molecules are shown by their SMILES. Out of some 310,000 compounds screened, about 14,000 (4.5%) showed an effect of 50% or more. The effect is printed as a negative number. The sample holds strong results, similar compounds and a random draw of the others, so the mix is not that of the screen.
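Also: peak tail current of the secondary pulse compared with the same well before compound.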

The target in this assay is human ether-à-go-go-related gene (hERG) potassium channel (human, UniProt Q12809). As to the kind of experiment: primary screen, population patch clamp on CHO cells stably expressing hERG; higher = less effect of the substance.
human ether-à-go-go-related gene (hERG) potassium channel, sequence (Q12809 whole entry, looked up): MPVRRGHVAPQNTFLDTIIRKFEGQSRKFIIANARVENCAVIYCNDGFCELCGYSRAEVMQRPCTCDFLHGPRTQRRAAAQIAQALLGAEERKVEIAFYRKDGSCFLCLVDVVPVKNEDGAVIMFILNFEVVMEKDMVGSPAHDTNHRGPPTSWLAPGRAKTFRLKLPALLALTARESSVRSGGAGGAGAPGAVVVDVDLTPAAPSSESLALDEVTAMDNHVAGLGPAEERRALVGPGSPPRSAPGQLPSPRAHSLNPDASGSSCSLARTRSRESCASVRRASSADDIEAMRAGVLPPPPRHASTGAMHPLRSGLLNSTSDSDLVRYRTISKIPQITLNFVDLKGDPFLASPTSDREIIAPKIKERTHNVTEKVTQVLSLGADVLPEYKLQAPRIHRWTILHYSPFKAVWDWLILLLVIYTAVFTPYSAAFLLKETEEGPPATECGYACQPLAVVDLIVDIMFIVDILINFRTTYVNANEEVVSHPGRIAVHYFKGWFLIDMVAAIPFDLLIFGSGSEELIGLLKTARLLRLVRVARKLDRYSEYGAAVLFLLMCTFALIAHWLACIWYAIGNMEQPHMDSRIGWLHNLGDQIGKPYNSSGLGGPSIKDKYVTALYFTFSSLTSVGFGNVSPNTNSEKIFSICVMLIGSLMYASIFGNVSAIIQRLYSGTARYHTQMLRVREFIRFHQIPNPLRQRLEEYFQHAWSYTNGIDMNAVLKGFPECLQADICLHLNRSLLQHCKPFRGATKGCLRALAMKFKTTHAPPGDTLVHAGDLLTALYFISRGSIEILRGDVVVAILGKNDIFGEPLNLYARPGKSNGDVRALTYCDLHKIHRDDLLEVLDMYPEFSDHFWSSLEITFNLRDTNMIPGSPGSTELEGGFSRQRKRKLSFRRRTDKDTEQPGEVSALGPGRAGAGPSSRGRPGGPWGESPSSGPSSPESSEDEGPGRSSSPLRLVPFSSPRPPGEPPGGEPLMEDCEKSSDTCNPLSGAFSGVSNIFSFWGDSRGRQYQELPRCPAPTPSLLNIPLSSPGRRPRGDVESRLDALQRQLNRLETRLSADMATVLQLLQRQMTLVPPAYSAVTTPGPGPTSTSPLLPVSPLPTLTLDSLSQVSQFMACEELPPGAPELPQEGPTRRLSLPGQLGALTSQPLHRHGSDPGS
As for `CCN(CC)CCNS(=O)(=O)c1ccc(Cl)cc1.Cl`, the “hERG current change (%, negative = inhibition) at 10uM” value stood at -12.9%. To `COc1ccc(CC(=O)NCc2ccc(F)cc2)cc1S(=O)(=O)N1CCOCC1` belongs -8.29%; to `CC(=O)N1CCN(C(=O)COc2ccc(Br)cc2)CC1`, -17.8%. To `O=C(Nc1cccc(F)c1)/C(=C\c1cccnc1)NC(=O)c1ccco1` belongs -22.4%; to `COCC(=O)N1CCCC(C(=O)c2ccc(Oc3ccccc3)cc2)C1` (stereo not shown), -34.1%; to `Cc1ccc(S(=O)(=O)N(C)Cc2nc(-c3ccncc3)no2)cc1`, -19.5%. To `Cc1cc(-c2nn(C)c(=O)c3ccccc23)cc(C)c1O` belongs 0.868%; to `COC(=O)CCn1nnc(-c2ccc(C)cc2)n1`, 12.3%; to `COc1cccc(N2CCN(C(=O)c3cc(C)oc3C)CC2)c1`, 6.8%.

For `CN(CC(=O)Nc1ccccc1Cl)C(=O)COC(=O)C1=COCCO1`, the “hERG current change (%, negative = inhibition) at 10uM” value was 5.89%. The result for `COc1cccc2cc(C(=O)NC(C)c3ccccc3)c(=O)oc12` (stereo not shown) reads 16.3%; that for `Cc1cccn2c(=O)c3cc(C(=O)NC4CCCC4)c(=N)n(C4CCCC4)c3nc12`, -79.2%.

For `Cn1nnc(NC(=O)c2ccc3ccccc3c2)n1`, the “hERG current change (%, negative = inhibition) at 10uM” value is listed as 5.99%.

Take `N#CC1=C(N)OC2=C(C(=O)CC(c3ccco3)C2)C1c1ccc(OCc2c(F)cccc2Cl)cc1` (stereo not shown): the “hERG current change (%, negative = inhibition) at 10uM” value is -1.84%. The result for `O=S(=O)(NC1CCCCC1NS(=O)(=O)c1ccc(F)cc1)c1ccc(F)cc1` (stereo not shown) reads -5.29%; that for `CCOC(=O)CN/C=C(\C#N)c1ccccc1`, 16.2%.

With `Cc1ccc2c(c1)C(c1ccccc1)=NCC(=O)N2`, the “hERG current change (%, negative = inhibition) at 10uM” value is -12.8%. To `CCN(CC(=O)NCc1cccs1)C(=O)c1ccc(S(=O)(=O)Nc2ccccc2Cl)cc1` belongs -26.8%; to `O=C(Cc1ccc(Cl)cc1)Nc1ccccc1N1CCOCC1`, 5.94%. To `COc1cc2[nH]c(=S)n(Cc3ccccc3)c(=O)c2cc1OC` belongs 11.4%; to `COc1ccc(C(=O)c2cc([N+](=O)[O-])ccc2N2CCOCC2)cc1`, -23.5%; to `Cl.N=c1c2c(n(Cc3ccc(Cl)cc3)c3c1CCC3)CCC2`, -2.06%. To `Cc1nc2cc(NS(=O)(=O)c3c(C)c(C)cc(C)c3C)ccc2s1` belongs 3.47%. For `CCCN(CC(=O)Nc1ccccc1C)C(=O)C1CCN(c2ncnc3sc(C)c(C)c23)CC1`, the “hERG current change (%, negative = inhibition) at 10uM” value is listed as -76.2%. The result for `C=C(C)COc1ccc2c(C)c(CC(=O)N3C[C@H]4C[C@@H](C3)c3cccc(=O)n3C4)c(=O)oc2c1` reads -48.5%. Consider `Cc1cc(NC(=O)CSc2nc3c(C)c(C)ccc3cc2C)no1`, for which the “hERG current change (%, negative = inhibition) at 10uM” value is recorded as -44.6%. Consider `Cn1cc(Br)c(C(=O)Nc2c(F)c(F)c(F)c(F)c2F)n1`, for which the “hERG current change (%, negative = inhibition) at 10uM” value is -6.6%. The result for `Cc1cc(N2CCC(C)CC2)nc2cccc(O)c12` reads -28.7%; that for `N#Cc1ccccc1OCC(=O)Nc1cccc(S(=O)(=O)N2CCCC2)c1`, 5.17%; that for `OCCC1CN(C/C=C/c2ccco2)CCN1Cc1ccccc1` (stereo not shown), -8.57%. As to `CCN(CC)Cc1c(C(=O)N2CCc3ccccc3C2)nc2ccc(Cl)cn12`, the “hERG current change (%, negative = inhibition) at 10uM” value is on record as -13.1%. For the compound `CN(C)c1ccc(CN2CC=C(c3ccc(F)cc3)CC2)cc1`, the “hERG current change (%, negative = inhibition) at 10uM” value is recorded as -69.9%. Consider `Cc1c(NC(=O)COc2c(F)c(F)c(F)c(F)c2F)c(=O)n(-c2ccccc2)n1C`, for which the “hERG current change (%, negative = inhibition) at 10uM” value is 0.328%. `Cc1cc(C)cc(OCC(O)CN2CCN(C(=O)c3ccco3)CC2)c1` (stereo not shown): the “hERG current change (%, negative = inhibition) at 10uM” value was determined as -43.7%.

With `Cc1ccc(NC(=O)Cn2ccc([N+](=O)[O-])n2)cc1C`, the “hERG current change (%, negative = inhibition) at 10uM” value was 14.2%.

In the case of `Cc1ccc(N2C(=O)CSC2c2cccnc2)cc1F` (stereo not shown), the “hERG current change (%, negative = inhibition) at 10uM” value is reported as 5.77%. To `CCOC(=O)N1CCN(CC(O)COc2c(C)cc(C)cc2C)CC1.Cl` (stereo not shown) belongs -18%; to `C=CCn1c(O)c(C(C)=NCCc2c[nH]c3ccccc23)c(=O)[nH]c1=O`, -31.9%.

`CCOC(=O)C1=C(CN2CCCCCC2)NC(=O)NC1c1ccc2c(c1)OCO2` (stereo not shown): the “hERG current change (%, negative = inhibition) at 10uM” value is given as -48.2%. The result for `COc1ccc2c(=O)c3c(=O)n(Cc4ccco4)c(-c4ccco4)nc3oc2c1` reads -62.4%; that for `C#CCNC(=O)C1=C[C@H](c2cn(C(C)=O)c3ccccc23)[C@@H](CCCO)[C@H](OCC)O1`, -36.9%; that for `CCOCCCNC(=O)c1ccc(NC(=O)C2=CSCCO2)cc1`, 15.4%. The result for `COc1cccc(OCc2cc(C(=O)N(Cc3nccn3C)C(C)C)no2)c1` reads 8.5%; that for `CC(=O)Nc1ccc(CN2CCN(CCc3ccccc3)C(CCO)C2)cc1` (stereo not shown), -51.8%; that for `CN(C)S(=O)(=O)c1ccc(N2CCCC2)c(C(=O)NNC(=O)COc2ccccc2F)c1`, -61.4%. In the case of `CCOc1cccc(=O)c2c(C)n(Cc3ccccc3)c(C)c12`, the “hERG current change (%, negative = inhibition) at 10uM” value worked out at 11.8%.

Values taken from article PMC4336329 (PLoS ONE, 2015).
